Shown are actives, neighbours in structure and some others; about 0.94% of the full set was active somewhere.
BH1578 lux ind: inducers of Vibrio cholerae quorum light production without autoinducers, primary screen, BH1578 luxS cqsA deficient, single point; V. cholerae BH1578 lux reporter, luminescence, 6 h; activation, % at 18.7 µM; hit rate 0.16% among 350,000; AID 588436, 2011; in the data active = activation mostly above about 9.7%, no sharp cut-off
SSB-PriA inh: inhibitors of Klebsiella pneumoniae PriA binding to SSB C-terminal tail, primary screen, biochemical, AlphaScreen; PriA–SSB C-terminal tail interaction (Klebsiella pneumoniae); AlphaScreen SSBct-PriA binding, biotinylated peptide; inhibition, % at 33 µM; hit rate 0.6% among 430,000; in the data active = inhibition mostly above about 37%, no sharp cut-off; inactive = mostly below about 20%;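 note: plate controls were negative control peptide for no effect and reference peptide for full effect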
Mtb hypoxia rep: PubChem AID 1159583; fluorescence inhibition, % (concentration not given with the values); M. tuberculosis hypoxia-regulated fluorescent reporter, fluorescence; hit rate 0.1% among 300,000; in the data active = fluorescence inhibition mostly above about 23%, no sharp cut-off; inactive = mostly below about 17%
MazEF act: activators of E. coli MazEF toxin-antitoxin RNase, primary screen, biochemical, fluorescence, uHTS. Endoribonuclease toxin MazF (Escherichia coli (strain K12)), P0AE70. hit rate 0.32% among 350,000. activation, % at 20 µM. FAM/BHQ RNA-DNA oligo cleavage fluorescence, 5 h; in the data active = activation above about 50%
Target sequence (P0AE70 whole entry, looked up): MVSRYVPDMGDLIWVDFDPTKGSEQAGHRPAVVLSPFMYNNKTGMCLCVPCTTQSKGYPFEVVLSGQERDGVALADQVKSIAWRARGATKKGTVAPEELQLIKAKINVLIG
* marks the source's active call; other numbers are inactive results; i = inactive; . = no result given; ! = a repeat was not active.

SMILES | BH1578 lux ind | SSB-PriA inh | Mtb hypoxia rep | MazEF act
CN(C)c1ccc(/C=C(/NC(=O)c2ccccc2)C(=O)N2CCCC2)cc1 | -0.5 | -4.6 | -12.3 | 59.5*
COc1ccc(NC(=S)N/N=C2\CC(C)(C)Oc3ccc(O)cc32)cc1 | -0.2 | . | . | -3.6
COc1ccc(N=Nc2ccc3ccccc3c2)c(O)c1 | i | 34.3 | 15.1 | 44.0
CN(C)c1ccc(C=C2C=Cc3ccccc32)cc1 | i | -0.3 | 0.8 | 97.6*
Cc1cc2cc(CNC(=O)NC3CCCCC3)ccc2[nH]1 | i | 53.5* | -2.6 | 6.1
CN(C)CCCN(C(=O)COc1ccccc1)c1nc2cc3c(cc2s1)OCCO3 | i | 5.5 | -4.3 | 18.2
N#Cc1cnc(-c2ccc(F)cc2)n(CC(=O)Nc2ccc(Br)cc2)c1=O | . | -5.0 | . | .
CC(C)(C)c1ccc(C(=O)NCc2nnc(SCC(=O)NCc3ccccc3Cl)o2)cc1 | . | 1.0 | . | .
O=[N+]([O-])c1ccc(-c2cnc(SC(c3ccccc3)c3ccccc3)[nH]2)cc1 | -3.3 | 31.7 | 1.4 | 28.8
O=C(NCC1(O)Cc2ccccc2C1)c1cccc(Br)c1 | . | 1.0 | . | .
CCOC(=O)c1sc(NC(=S)NC(=O)c2ccccc2)c(C(=O)OCC)c1C | i | 81.6*! | -7.7 | 9.5
COc1ccc(C(N)=NOC(=O)CN(C)S(=O)(=O)c2ccc(C)cc2)cc1 | . | -25.2 | . | .
CN1/C(=C\C=O)C(C)(C)c2ccccc21 | i | -3.3 | 2.5 | 18.2
N#Cc1ccccc1NC(=O)C(=O)NCC1CCN(Cc2cccs2)CC1 | . | -7.0 | . | .
CCc1c(C)nc(SCC(=O)Nc2cc(C(F)(F)F)ccc2Cl)[nH]c1=O | . | -2.0 | . | .
COc1ccc(CC(=O)NNC2=Nc3cccc4cccc2c34)cc1 | i | -21.0 | . | 6.1
Cc1cccc(N2CCN(S(=O)(=O)c3cccc4nonc34)CC2)c1C | -0.2 | 39.2* | 3.9 | -0.6
O=C(Cc1c[nH]c2ccccc12)NCc1ccnc(N2CCOCC2)n1 | . | 3.0 | . | .
N#Cc1nc(Cc2cccc3ccccc23)oc1NCc1ccc(F)cc1 | -1.1 | 44.9* | 6.8 | -0.3
O=C(Cc1csc(NC(=O)Nc2cccc(Cl)c2)n1)NCCc1c[nH]c2ccccc12 | . | -5.0 | . | .
O=[N+]([O-])c1ccc(N2CCN(CCO)CC2)c2ncccc12 | -0.6 | 3.1 | 9.6 | 4.8
Nn1c(Cc2cccc3ccccc23)nnc1SCC(=O)NCC1CCCO1 (stereo not drawn) | i | 52.1* | 0.2 | -2.6
COc1ccc(NCc2ccc(OC)c(Cn3ccnc3)c2)c(OC)c1 | i | 72.7* | 5.4 | 2.2
COCCCNC(=S)NN=Cc1ccc(O)cc1O | . | 46.3* | 7.4 | .
CNC(=S)NCc1ccc2[nH]c(C)cc2c1 | -0.2 | 33.4 | 3.2 | -1.1
SMILES | BH1578 lux ind | SSB-PriA inh | Mtb hypoxia rep | MazEF act
O=S(=O)(Nc1ccc2c(c1)CCCN2S(=O)(=O)c1cccs1)c1ccccc1Cl | . | -7.0 | . | .
O=S(=O)(NCC1(O)CCCC1)c1cccc(Cl)c1 | . | -15.0 | . | .
Cc1nnc(N2C(=O)C(O)=C(C(=O)c3ccco3)C2c2ccc(C(C)C)cc2)s1 (stereo not drawn) | -0.1 | -2.9 | 5.4 | 62.3*
Cn1cccc1C(CNC(=O)c1ccc2ccccc2c1)N1CCCC1 (stereo not drawn) | . | 22.0* | . | .
COc1ccc(N2C(=O)c3cccc4c(N(C)CCO)ccc(c34)C2=O)cc1 | -0.3 | -13.8 | 2.4 | 155.0*
COc1ccc(CN(C)C(=O)COC(=O)c2cc([N+](=O)[O-])ccc2N2CCCC2)c(OC)c1OC | 0.5 | 13.7 | 21.8* | 4.9
Cn1c(O)c(C=NN2CCOCC2)c(=O)n(-c2ccccc2)c1=S | . | -9.6 | . | .
Cc1cccc(C(=O)Nc2nc(-c3ccccn3)cs2)c1[N+](=O)[O-] | . | 96.8* | . | .
Cc1ccc(OCc2nc(C#N)c(N3CCC(C(N)=O)CC3)o2)cc1 | . | 56.3* | . | .
CCOc1nc(Nc2cc(Cl)ccc2OC)nc(OCC)n1 | -0.2 | -8.8 | 8.6 | -7.9
O=C(Nc1nnc(Cc2cccs2)o1)c1ccc(S(=O)(=O)N2CCOCC2)cc1 | . | 79.0* | . | .
CC1(C)CC(=O)C2=C(C1)NC1=C(C(=O)c3ccccc31)C2c1ccc(Cl)cc1 (stereo not drawn) | -0.3 | 35.7 | -11.1 | 10.2
Cc1ccc(OCc2nc(C#N)c(N3CCC(C)CC3)o2)cc1 | . | 95.9* | . | .
Cc1ccc(NC(=O)C(C)Cn2nc(C)nc2C)c(C)c1 (stereo not drawn) | . | 5.0 | . | .
Cc1cccnc1Nc1nc(-c2ccccc2)cs1 | i | -4.8 | 17.0 | 1.8
O=S(=O)(Nc1c(S(=O)(=O)c2ccccc2)c2nc3ccccc3nc2n1C1CCCCC1)c1ccccc1 | -0.4 | 73.3* | 3.8 | 3.6

Bioassay records (PubChem)
